± gives the standard deviation of the averaged measurements.

Eleven molecules from the supplement of paper PMC12669797 can be followed below.

For one test, the system named is ES2. In words: cell viability relative to DMSO control (MTS) (fraction of DMSO control); higher = more viable cells / less growth inhibition. The note with it: 10 µM; 48 h. The method in brief:
(§1)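 TOV-21G and ES2 clear cell carcinoma cells were seeded at 5000 cells per well in 96-well plates and grown for 24 h. Cells then received a 367-compound […] library at 10 µM final concentration, with DMSO in control wells. After 48 h, viability was read by MTS assay (CellTiter 96 AQueous One Solution) following the maker's protocol. Cell viability is expressed as a fraction of the DMSO control.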

For the next test, the system named is TOV-21G. Described as above. The settings on record: 10 µM; 48 h. The essentials:
as §1

For the molecule `CCOC(=O)C1=C(C)NC(=S)NC1c1cccc(O)c1` (configuration not stated) [Monastrol], the cell viability in the test on ES2 turned out to be 0.884; in the test on TOV-21G, 0.853.
With `COc1cc2/c(=N/c3ccc(Br)cc3F)nc[nH]c2cc1OCC1CCN(C)CC1` [Vandetanib], the values for the cell viability in the test with ES2 and with TOV-21G were 0.577 and 0.436, respectively.
The like results for `O=C1Cc2c([nH]c3ccc(Br)cc23)-c2ccccc2N1` [Kenpaullone] were, in that order, 0.701 ± 0.11 and 0.468 ± 0.048.
Regarding `O=C(O)c1cc(NCc2cc(O)ccc2O)ccc1O` [Lavendustin C], the cell viability came to 1.36 in the test with ES2 and 1.17 with TOV-21G.
The like results for `NC(=O)c1ccc(I)c([N+](=O)[O-])c1` [BSI-201 (Iniparib)] were, in that order, 0.778 and 1.29.
The matching figures for `CNC(=O)c1ccccc1Sc1ccc2c(/C=C/c3ccccn3)n[nH]c2c1` [Axitinib]: 0.917 and 0.841.
The matching figures for `Oc1ccc(-c2nc(-c3ccc(F)cc3)c(-c3ccncc3)[nH]2)cc1`: 0.468 and 0.806.
Turning to `COC(=O)CNC(=O)C(=O)OC` [Dimethyloxalylglycine], the values for the cell viability with ES2 and in the test with TOV-21G were 1.23 and 0.917, respectively.
Consider `N#C/C(=C(/N)Sc1ccccc1N)c1cccc(C(O)c2ccncc2)c1` (configuration not stated) [MEK inhibitor I], for which the figures for the cell viability in the test on ES2 and with TOV-21G were 0.866 and 0.898, respectively.
For `Clc1ccccc1CNCC1CCC(CNCc2ccccc2Cl)CC1` (configuration not stated), the cell viability in the test on ES2 was 0.789; with TOV-21G, 1.03.
The matching figures for `CS(=O)(=O)c1ccc(C(=O)Nc2ccc(Cl)c(-c3ccccn3)c2)c(Cl)c1` [Vismodegib]: 0.967 and 0.897.
